KB-3-1 tox = kills parental KB-3-1 adenocarcinoma cells | AID 1347075 | Potency, µM (doses to about 46.1 µM), usual class: cytotoxic | KB-3-1 viability, CellTiter-Glo ATP luminescence, 72 h | 400,000 compounds, 1.4% hits; further: on the % scale 0 is the no-effect control and ±100 the full control effect; nearly all actives have a fitted effect of over 60% in size
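Cytotoxicity measured as CellTiter-Glo luminescence after 72 h at 37 C. Compound titrations were pinned onto drug-naive KB-3-1 parental adenocarcinoma cells grown in DMEM with 10% FBS, and normalized data fitted to concentration-response curves.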
KB-V1 MDR tox = kills drug-selected multidrug resistant KB-V1 cells; AID 1347076; 400,000 compounds, 3.4% hits; KB-V1 MDR cells viability, CellTiter-Glo, 72 h; Potency, µM (titrated, usually from 46.1 µM), most hits filed as cytotoxic; further: on the % scale 0 is the no-effect control and ±100 the full control effect; nearly all actives have a fitted effect of over 60% in size
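KB-V1 cells (P-gp-expressing MDR subline of KB-3-1) in phenol-red-free DMEM with 10% FBS were exposed to library compounds over a concentration series for 72 h at 37 degrees C. Viability read by CellTiter-Glo luminescence; concentration-effect curves fitted after normalization.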
HT1080-NT tox = kills 2HG-producing HT-1080-NT fibrosarcoma cells; HT-1080-NT fibrosarcoma viability, CellTiter-Glo ATP luminescence, 48 h; Potency, µM (series often up to 46.1 µM), for inactives: at the highest dose activity, negative = less viability, most hits filed as cytotoxic; 360,000 compounds, 1.6% hits; AID 686970;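 further: NT is the 2HG producing partner of a matched IDH1 knockdown line; 0% = DMSO-treated cells and -100% = media-only wells without cells; nearly all actives have a fitted effect of over 55% in size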
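HT-1080-NT fibrosarcoma cells (2HG-overproducing), 750 cells/well in RPMI with 5% FBS, dosed after 2 h and incubated 48 h at 37C. CellTiter-Glo luminescence normalized to DMSO and no-cell wells; concentration-response curves fitted and classed.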
HT1080 IDH1KD tx = HT-1080 IDH1 knockdown cell toxicity (counter line) | Potency, µM (titrated, usually from 46.1 µM), for the others: at the top dose activity, negative = toxicity, hits mostly cytotoxic | 360,000 compounds, 2% hits | HT-1080 IDH1 knockdown viability, ATP luminescence, 48 h;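 further: 0% = DMSO wells and -100% = cell-free medium wells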
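Cytotoxicity counter-line: IDH1KD HT-1080, 48 h, CellTiter-Glo. Curves classed by r2, magnitude and activity.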
ATXN2 expr inh = reduces ATXN2 reporter expression in HEK-293 cells. AID 1745845. Potency, µM (top dose mostly 57 µM), inactives show at the top dose activity change, negative = inhibition, actives largely listed as inhibitors. 360,000 compounds, 0.72% hits. HEK-293 ATXN2-luciferase reporter, luminescence, 24 h; further: on the % scale 0 is the no-effect control and ±100 the full control effect; nearly all actives have a fitted effect of over 55% in size
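ATXN2-luciferase reporter cells (luciferase flanked by upstream and downstream ATXN2 gene portions) were treated 24 h at 37 °C with compounds at up to 57 uM. SteadyGlo luminescence gave expression; GF-AFC fluorescence gave viability.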
ATXN viability = cell viability loss in ATXN counter-screen | AID 651635 | 400,000 compounds, 0.49% hits | Potency, µM (highest dose often 56.7 µM), most hits filed as cytotoxic | S2 cells (HEK-293 line with an ATXN2-luciferase reporter) viability, CellTiter-Fluor protease fluorescence, 24 h; further: nearly all actives have a fitted effect of over 40% in size
An asterisk follows results filed as active; i = inactive; ? = inconclusive; / = not tested or not shown; ! = a repeat was not active. The list is not random: actives were taken first. Their share in the collection is about 6.2%. The call rests on the fitted dose curve; in most records, active means well fitted curve in the direction sought with a large enough effect; inconclusive means small, poorly fitted or top-dose-only effect, or another doubt; inactive means no such curve, though single readings can be large; an effect the other way counts as inactive or inconclusive. Potency means the concentration at half of the fitted maximal effect.

SMILES	KB-3-1 tox	KB-V1 MDR tox	HT1080-NT tox	HT1080 IDH1KD tx	ATXN2 expr inh	ATXN viability
NC(=O)c1cccc(Nc2nc(C(N)CCc3ccccc3)cs2)n1 (stereo not drawn)	i	i	?	?	-8.5%	i
COc1ccc(NC(=O)c2ccc(Br)o2)cc1	i	i	-2.7%	9.0%	51.1%	i
C/C(=N\NC(=O)CCc1ccccc1)C1C(=O)c2ccccc2C1=O	?	9.2µM*	?	?	?	?
COc1ccc(-c2nc3c4ccccc4ccn3c2Cc2cccc(F)c2)cc1OC	i	i	23.1µM*	?	10.7%	?
COc1ccc(-c2[nH]c3ccccc3c2SCCNC(=O)c2ccccc2)cc1	20.6µM*	i	?	?	?	?
CCOC(=O)C1=C[C@@H](C(C)C)N(S(=O)(=O)c2ccc(C)cc2)[C@H]1c1ccc(C(C)C)cc1	i	i	2.7%	-18.0%	-6.3%	i
CC1(CCc2ccccc2)NC(=S)N(c2ccccc2)N1 (stereo not drawn)	i	i	?	?	-0.8%	i
C[C@H]1C[C@H]2[C@@H]3CCC4=CC(=O)C=C[C@]4(C)[C@H]3C(=O)C[C@]2(C)[C@@]1(O)C(=O)CO	/	/	/	/	-0.3%	i
COc1ccccc1-c1nc2c(c(SCc3ccc(F)cc3Cl)n1)Cc1c(CO)cnc(C)c1O2	i	i	/	/	12.8%	i
C=CC(=O)Nc1ccc(CN2C(=O)N(c3c(Cl)c(OC)cc(OC)c3Cl)Cc3cnc(NCCCCN(CC)CC)nc32)cc1	11.6µM*	i	23.1µM*	14.6µM*	?	11.2µM*
CCNC(=O)CSc1nnc(-c2ccccc2)n1-c1ccc(OCC)cc1	i	18.4µM*	13.5%	2.2%	6.9%	i
COc1cc(Cl)c(C)cc1NC(=O)c1sc2nc3n(c(=O)c2c1C)CCCCC3	i	i	/	/	/	/
CCn1cc(C(=O)NCCc2ccc(Cl)cc2)c(=O)c2cc(S(=O)(=O)N(C)C3CCCCC3)ccc21	i	i	/	/	0.8%	i
CCN(CC(=O)Nc1ccccc1OC)CC(=O)Nc1ccccc1-c1ccccc1	20.6µM*	8.2µM*	14.6µM*	7.31µM*	-28.9%	i
C(=C\c1ccc2ccccc2n1)/c1ccccc1	?	i	?	?	/	i
O=[N+]([O-])c1ccc(NNC(=S)Nc2ccccc2)cc1	?	?	20µM*	?	-28.7%	?
COc1cccc(C(=O)NCCS(=O)(=O)N(C)Cc2ccccc2)c1	i	18.4µM*	6.2%	14.0%	11.4%	i
CCOC(=O)c1cnc(-n2nc(C)cc2C)nc1NC(C)c1ccccc1 (stereo not drawn)	?	1.03µM*	2.3%	1.0%	?	?
CC(=O)Nc1cccc(C(=O)NCc2ccc3c(c2)CCN3C(=O)c2ccc(F)cc2)c1	i	i	/	/	/	/
CC(C)OC(=O)C(=O)NNc1ccccc1	?	i	7.31µM*	9.2µM*	?	i
O=C(CN1CCN(CC(=O)Nc2ccccc2F)CC1)Nc1cccc(F)c1	i	i	15.4%	21.5%	-22.2%	?
Cc1ccc[n+](CC(=O)Nc2ccc([N+](=O)[O-])cc2)c1	i	i	-13.6%	16.4µM*	/	?
COCc1c(C(=O)N2CCN(C3CCCCC3)CC2)cnn1-c1ncc(C)c(-c2cccs2)n1	/	/	/	/	/	i
COc1ccccc1Cc1c(C2CCCCC2)nc2ccc(C)cn12	i	i	13µM*	?	?	/
CCOC(=O)c1ccc(NC(=O)c2nc(S(=O)(=O)Cc3ccccc3)ncc2Cl)cc1	20.6µM*	?	5.8µM*	2.91µM*	?	20µM*
SMILES	KB-3-1 tox	KB-V1 MDR tox	HT1080-NT tox	HT1080 IDH1KD tx	ATXN2 expr inh	ATXN viability
CCOC(=O)c1sc2ccc(S(=O)(=O)N3CCCCC3)cc2c1N	23.1µM*	?	?	?	?	?
COc1cc(CN2CCN(c3cccc(Cl)c3)CC2)cc(OC)c1OC	3.66µM*	2.31µM*	8.91µM*	7.08µM*	?	i
O=C(CCl)Nc1ccc(-c2ccccc2)cc1	?	?	4.61µM*	9.2µM*	/	10µM*
COc1ccc2c(c1)CCc1c(C(=O)NCc3cccnc3)noc1-2	?	8.2µM*	13.4%	-1.5%	21.0%	i
CCOC(=O)c1ccc(O)c(O)c1	/	/	/	/	5.7%	i
COC(=O)c1ccc(NC(=O)C23CC4CC(C2)CC(n2cncn2)(C4)C3)cc1	i	i	15.6%	15.5%	-36.8%	i
Cc1nnc2sc(-c3ccc(-c4ccc(Cl)c(C(F)(F)F)c4)o3)nn12	i	14.6µM*	2.4%	3.3%	3.6%	i
COc1ccc(-c2cn[nH]c2-c2ccc(OCc3ccc([N+](=O)[O-])cc3)cc2O)cc1	?	3.66µM*	-0.2%	-20.3%	-8.3%	?
C=C(C)COc1ccc(-c2nc(N)ncc2-c2ccc(Br)cc2)c(O)c1	20.6µM*	?	?	-24.9%	-8.4%	i
COc1cc(N=c2c([N+](=O)[O-])nn(-c3ccc4c(c3)OCCO4)n2O)cc(OC)c1	?	6.51µM*	-18.5%	?	-8.1%	i
COc1cc(CN2CCOc3ccc(CN4CCC(O)(c5cccnc5)CC4)cc3C2)ccc1F	/	/	/	/	/	i
CCOCCOC(=O)c1ccc(NC(=O)C2COc3ccccc3O2)cc1 (stereo not drawn)	i	i	2.4%	1.3%	14.1%	i
COc1cccc(/C(O)=C2\C(=O)C(=O)N(c3ccccn3)C2c2cccc(OC)c2OC)c1 (stereo not drawn)	i	23.1µM*	1.0%	1.3%	1.2%	i
CN(c1ccccc1)c1cc(Br)nc(Br)c1	?	20.6µM*	-26.3%	-20.3%	-2.1%	i
CC1CCN(C(=O)Cn2c(SCC(=O)Nc3ccc(F)cc3)nc3ccccc32)CC1	i	?	/	/	-5.0%	?
COc1ccccc1Nc1ncccc1C(=O)NCc1ccccc1	?	i	7.9%	5.7%	-4.5%	i
O=C(O)c1ccc2nc(-c3ccccc3)sc2c1	i	i	-11.4%	-4.2%	8.91µM*	i
COc1cccc(C(=O)NCC2Cc3cccc(-c4ncccn4)c3O2)c1OC (stereo not drawn)	/	/	/	/	/	i
CCC1CN(C(=O)Nc2ccccc2C(F)(F)F)c2ccccc2S1 (stereo not drawn)	i	i	/	/	/	/
CN(Cc1ccccc1)S(=O)(=O)c1ccc(Cl)c(C(=O)N2CCC(C(N)=O)CC2)c1	i	i	-0.5%	1.6%	-0.3%	i
CNc1ccc(C(=O)c2ccccc2C(=O)O)cc1[N+](=O)[O-]	i	i	0.1%	-2.2%	/	i

Assay outcomes deposited in PubChem by National Center for Advancing Translational Sciences (NCATS).
